# Values without a mark were called inactive. Inconclusive results are not listed. Activity calls are given as the source filed them. Unless noted, calls follow the shape of the dose curve; as a rule, active = well fitted curve in either direction with a large enough effect (not every such curve was filed as active); inconclusive = small, poorly fitted or top-dose-only effect, or another doubt; inactive = flat fitted curve, though single readings scatter.
# Key:
# [1] = molecular target: Lysosomal acid glucosylceramidase (Homo sapiens) (UniProt P04062); experiment: Glucocerebrosidase-p2 (AID 348; in the data active = potency below about 10 µM; also: potency is read from the fitted curve at half-maximal effect); conditions: purified GBA, blue fluorogenic substrate, 40 min
# Chain of Lysosomal acid glucosylceramidase (Homo sapiens) (P04062 whole entry, looked up): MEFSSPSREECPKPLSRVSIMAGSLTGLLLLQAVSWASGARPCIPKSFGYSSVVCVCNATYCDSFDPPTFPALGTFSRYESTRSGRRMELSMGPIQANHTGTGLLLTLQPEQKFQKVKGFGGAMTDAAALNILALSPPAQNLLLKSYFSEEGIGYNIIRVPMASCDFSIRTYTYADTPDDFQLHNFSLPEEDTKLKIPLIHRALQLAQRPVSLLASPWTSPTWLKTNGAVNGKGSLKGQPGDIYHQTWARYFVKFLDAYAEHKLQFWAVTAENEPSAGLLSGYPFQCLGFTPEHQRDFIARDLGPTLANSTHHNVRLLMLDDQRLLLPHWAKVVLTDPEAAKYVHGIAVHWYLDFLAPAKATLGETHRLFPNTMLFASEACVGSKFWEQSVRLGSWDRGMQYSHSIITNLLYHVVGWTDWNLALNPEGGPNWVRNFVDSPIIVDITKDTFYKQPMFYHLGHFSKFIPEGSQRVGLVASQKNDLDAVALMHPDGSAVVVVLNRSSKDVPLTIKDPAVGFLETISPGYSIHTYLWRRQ
# Outline: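 Compounds titrated from 0.6 nM upwards against 0.2 nM enzyme in pH 5.9 citric acid/KH2PO4, taurocholate, tween-20; blue fluorogenic substrate 80 uM, 40 min room temperature, stopped and read Ex 365/Em 440 for AC50.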
# [2] = AP1 Signaling Pathway (AID 357); conditions: ME-180 AP-1-bla reporter, EGF-induced, beta-lactamase ratio, 5 h; at 7.69 µM (top of the series) unless noted;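 also: ME-180 reporter cells stimulated with EGF at its EC50 level; % is scaled to controls: 0 for no effect and ±100 for the full control effect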
# Outline: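 In this screen, ME-180 cells in Opti-MEM with 0.5% dialyzed FBS received EC50 EGF and compound titrations for 5 h. AP-1 reporter beta-lactamase was detected via CCF4 ratio, giving AC50 for positive and negative modulators.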
# [3] = Stat Signaling Pathway (AID 446); conditions: ME-180 SIE beta-lactamase reporter, IL-6 stimulated, 5 h; at 7.69 µM (top of the series) unless noted;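 also: ME-180 cervical cancer cells given 40 pM IL-6 alongside compound; SIE-controlled beta-lactamase reporter measured as 460/530 nm FRET emission ratio; % is scaled to controls: 0 for no effect and ±100 for the full control effect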
# Outline: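 Screening format detects activators and inhibitors alike: ME-180 SIE-bla cells stimulated at 40 pM IL-6 for 5 hrs with compound, then dual-emission beta-lactamase read at 405 nm excitation.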
# [4] = molecular target: Glucocorticoid receptor (Homo sapiens) (UniProt P04150); experiment: GR-GFP Redistribution (AID 450;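 active = compounds whose dose series gives a full or clear partial fitted curve of increased nuclear translocation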; also: potency is read from the fitted curve at half-maximal effect); conditions: U2OS GR-GFP nuclear translocation, laser cytometry, 2 h
# Chain of Glucocorticoid receptor (Homo sapiens) (P04150 whole entry, looked up, the tested form may be a part): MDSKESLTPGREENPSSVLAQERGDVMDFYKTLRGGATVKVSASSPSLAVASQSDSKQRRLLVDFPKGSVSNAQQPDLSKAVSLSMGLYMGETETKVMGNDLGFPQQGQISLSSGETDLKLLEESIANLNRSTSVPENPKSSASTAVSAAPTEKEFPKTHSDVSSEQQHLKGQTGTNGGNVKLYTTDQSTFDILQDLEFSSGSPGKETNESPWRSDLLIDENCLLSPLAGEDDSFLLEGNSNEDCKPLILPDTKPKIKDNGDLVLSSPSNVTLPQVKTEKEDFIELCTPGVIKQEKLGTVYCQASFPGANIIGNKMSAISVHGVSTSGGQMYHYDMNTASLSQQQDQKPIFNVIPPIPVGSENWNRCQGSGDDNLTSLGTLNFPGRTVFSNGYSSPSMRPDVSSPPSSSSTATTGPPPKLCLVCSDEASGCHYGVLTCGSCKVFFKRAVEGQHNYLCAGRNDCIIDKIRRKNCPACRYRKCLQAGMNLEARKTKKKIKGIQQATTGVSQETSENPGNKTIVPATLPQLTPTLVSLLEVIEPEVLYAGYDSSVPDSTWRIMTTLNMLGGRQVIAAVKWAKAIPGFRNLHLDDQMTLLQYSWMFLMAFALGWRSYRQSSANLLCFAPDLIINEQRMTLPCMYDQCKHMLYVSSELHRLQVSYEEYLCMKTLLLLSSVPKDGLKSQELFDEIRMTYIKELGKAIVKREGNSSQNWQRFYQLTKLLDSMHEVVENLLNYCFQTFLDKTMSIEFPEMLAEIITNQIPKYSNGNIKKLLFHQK
# [5] = molecular target: Glucocorticoid receptor (Homo sapiens) (UniProt P04150); experiment: GR-EFC Redistribution (AID 451; calls by dose curve; also: potency is read from the fitted curve at half-maximal effect); conditions: CHO-K1 GR-EFC translocation, beta-gal luminescence, 2 h
# Outline: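 CHO-K1 cells expressing nuclear EA and GR-ED fragments of b-gal; compounds titrated up to 46 uM final, 2 h at 37 C. GR nuclear translocation read as complemented b-gal luminescence after 1 h RT detection.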
# [6] = molecular target: Mitogen-activated protein kinase 10 (Mus musculus) (UniProt Q61831); experiment: JNK3 AlphaScreen Assay (AID 530); conditions: JNK3 lysate, c-Jun phosphorylation; series mostly up to 11.4 µM;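 also: kinase came from lysate of stimulated human HepG2 cells; signal reports phosphorylation of biotinylated GST-cJun 1-79 at Ser73 with 10 µM ATP; % is scaled to controls: 0 for no effect and ±100 for the full control effect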
# Outline: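 qHTS format: compounds tested as titrations against IL-1beta/TNF-alpha-activated HepG2 lysate JNK3 with biotin-GST-cJun substrate and 10 uM ATP at room temperature. Loss of anti-phospho-cJun AlphaScreen signal indicates inhibition.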
# [7] = molecular target: 3',5'-cyclic-AMP phosphodiesterase 4B (Homo sapiens) (UniProt Q07343); experiment: qHTS Assay for Inhibitors of PDE-IV (AID 607; active = well fitted activation curve with a large enough effect in the main read-out, with a control signal flat, not every such curve was filed as active; also: % of control where 0% means no effect); conditions: HEK293 ACTOne CNG channel cells, membrane potential fluorescence; series mostly up to 22.9 µM
# Chain of 3',5'-cyclic-AMP phosphodiesterase 4B (Homo sapiens) (Q07343 whole entry, looked up): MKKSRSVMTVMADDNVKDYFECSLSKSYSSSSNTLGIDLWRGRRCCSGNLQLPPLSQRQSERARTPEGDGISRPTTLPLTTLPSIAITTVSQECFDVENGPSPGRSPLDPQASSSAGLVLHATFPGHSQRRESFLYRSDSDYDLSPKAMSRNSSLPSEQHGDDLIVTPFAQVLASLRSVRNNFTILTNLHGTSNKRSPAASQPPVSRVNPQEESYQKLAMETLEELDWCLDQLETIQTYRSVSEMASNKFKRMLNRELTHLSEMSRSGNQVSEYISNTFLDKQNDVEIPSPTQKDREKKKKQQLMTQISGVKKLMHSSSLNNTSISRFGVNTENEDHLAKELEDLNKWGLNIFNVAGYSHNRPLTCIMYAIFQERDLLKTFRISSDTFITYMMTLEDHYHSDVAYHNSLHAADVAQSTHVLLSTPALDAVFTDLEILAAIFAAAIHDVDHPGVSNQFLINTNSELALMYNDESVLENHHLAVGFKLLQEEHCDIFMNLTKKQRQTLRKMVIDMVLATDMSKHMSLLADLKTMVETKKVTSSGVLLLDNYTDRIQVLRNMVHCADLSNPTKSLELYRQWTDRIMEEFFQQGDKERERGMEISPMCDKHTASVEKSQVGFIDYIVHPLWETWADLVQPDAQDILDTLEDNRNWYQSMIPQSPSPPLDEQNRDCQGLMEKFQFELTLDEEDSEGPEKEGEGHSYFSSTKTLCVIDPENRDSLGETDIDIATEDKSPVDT
# Outline: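 The readout is membrane depolarisation from a cAMP-sensing CNG channel, detected with a potential dye at ex 535/em 590. Cells were HEK293-derived (endogenous PDE-IV) at 1000 cells/well, titrated up to 22.9 uM final.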
# [8] = NFAT Signaling Pathway (AID 444); conditions: Jurkat NFAT-bla M1, carbachol, beta-lactamase ratio, 5 h; at 7.69 µM (top of the series) unless noted;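 also: carbachol stimulus at about its EC50 of 1 µM final; % is scaled to controls: 0 for no effect and ±100 for the full control effect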
# Outline: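 Jurkat cells with NFAT-driven β-lactamase reporter and co-expressed M1 receptor, stimulated with carbachol (final 1 uM, ~EC50), compound titration, 5 h at 37 °C. CCF4 loaded 1 h at RT; 460/530 nm ratio gave %activity and AC50.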
# [9] = molecular target: Cytochrome P450 3A4 (Homo sapiens) (UniProt P08684); experiment: qHTS Assay for Inhibitors and Substrates of Cytochrome P450 3A4 (AID 884; active = well fitted curve in the direction sought with a large enough effect; an effect the other way counts as inactive or inconclusive; also: potency is read from the fitted curve at half-maximal effect; nearly all actives have a fitted effect of over 50% in size); conditions: recombinant CYP3A4, Luciferin-PPXE luminescence; series mostly up to 57.1 µM
# Chain of Cytochrome P450 3A4 (Homo sapiens) (P08684 whole entry, looked up): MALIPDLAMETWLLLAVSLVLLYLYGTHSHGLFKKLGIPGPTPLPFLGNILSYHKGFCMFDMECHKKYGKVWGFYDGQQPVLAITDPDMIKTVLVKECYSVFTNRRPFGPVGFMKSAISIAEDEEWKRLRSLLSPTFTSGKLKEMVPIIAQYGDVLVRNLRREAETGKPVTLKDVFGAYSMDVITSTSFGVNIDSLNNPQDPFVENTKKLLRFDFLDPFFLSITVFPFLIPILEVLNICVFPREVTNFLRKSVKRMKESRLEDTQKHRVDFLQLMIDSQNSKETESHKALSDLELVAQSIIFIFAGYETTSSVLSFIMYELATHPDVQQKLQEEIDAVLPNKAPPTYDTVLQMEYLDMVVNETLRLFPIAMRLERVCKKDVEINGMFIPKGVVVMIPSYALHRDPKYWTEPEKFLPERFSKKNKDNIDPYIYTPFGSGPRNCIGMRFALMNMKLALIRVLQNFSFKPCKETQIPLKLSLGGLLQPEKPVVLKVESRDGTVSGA
# Outline: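 20 nM human CYP3A4 with 25 uM Luciferin-PPXE (at KM) in 200 mM KPO4, preincubated 10 min with compound; NADPH regeneration started a 60 min RT reaction. Luciferin detected by luminescence, normalized to 57 uM ketoconazole as full inhibition.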
# [10] = molecular target: Cytochrome P450 3A4 (Homo sapiens) (UniProt P08684); experiment: qHTS Assay for Activators of Cytochrome P450 3A4 (AID 885; active = well fitted curve in the direction sought with a large enough effect; an effect the other way counts as inactive or inconclusive; also: nearly all actives have a fitted effect of over 65% in size); conditions: recombinant CYP3A4, Luciferin-PPXE luminescence, 60 min; series mostly up to 11.4 µM
# Outline: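 Steps: enzyme/substrate mix dispensed; compound added, 10 min RT; NADPH regeneration solution added, 60 min RT; luciferin detection buffer stops reaction; 20 min later luminescence measured.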
# [11] = molecular target: Cytochrome P450 2C19 (Homo sapiens) (UniProt P33261); experiment: qHTS Assay for Inhibitors and Substrates of Cytochrome P450 2C19 (AID 899; active = well fitted curve in the direction sought with a large enough effect; an effect the other way counts as inactive or inconclusive; also: potency is read from the fitted curve at half-maximal effect; nearly all actives have a fitted effect of over 60% in size); conditions: recombinant CYP2C19, luciferin-H EGE luminescence; series mostly up to 11.4 µM
# Chain of Cytochrome P450 2C19 (Homo sapiens) (P33261 whole entry, looked up): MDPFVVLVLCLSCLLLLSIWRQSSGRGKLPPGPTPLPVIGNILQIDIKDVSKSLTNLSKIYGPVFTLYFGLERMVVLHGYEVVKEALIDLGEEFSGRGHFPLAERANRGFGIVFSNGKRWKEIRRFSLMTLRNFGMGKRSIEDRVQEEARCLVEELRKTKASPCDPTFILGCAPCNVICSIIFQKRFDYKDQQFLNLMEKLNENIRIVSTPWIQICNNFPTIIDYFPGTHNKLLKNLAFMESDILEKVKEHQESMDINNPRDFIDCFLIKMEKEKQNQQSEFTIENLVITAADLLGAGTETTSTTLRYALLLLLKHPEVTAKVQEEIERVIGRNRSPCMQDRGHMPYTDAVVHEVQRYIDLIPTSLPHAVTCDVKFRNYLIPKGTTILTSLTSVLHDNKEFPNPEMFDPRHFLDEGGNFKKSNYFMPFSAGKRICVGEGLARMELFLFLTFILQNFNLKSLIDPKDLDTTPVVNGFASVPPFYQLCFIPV
# Outline: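 Luminescent read-out of luciferin formed from Luciferin-H EGE (10uM, equal to KM). Enzyme 5nM in 50mM KPO4; compound added, 10 min at 37C, then NADPH regenerating system for 60 min at 37C. Full inhibition defined by 57uM ketoconazole.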
# [12] = Confirmation and Secondary Assay for Modulators of Hemoglobin Beta Chain Splicing at IVS2 654 locus (AID 910; active = well fitted curve in the direction sought with a large enough effect; an effect the other way counts as inactive or inconclusive;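 also: HeLa cells stably carrying EGFP split by mutant beta-globin IVS2-654 intron; % of control where 0% means no effect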); conditions: HeLa EGFP-654 splicing reporter, GFP fluorescence, 48 h; series mostly up to 38.3 µM
# Outline: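 HeLa cells stably expressing EGFP interrupted by β-globin IVS2-654 intron, seeded overnight in Opti-MEM/2% FCS, then treated 2 days at 37 °C. Restored splicing read as total peak GFP intensity per well by laser scanning cytometry (488 nm excitation, 500–520 nm emission); 500 nM antisense PNA as control.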
# [13] = Confirmation and Secondary Assay for Modulators of Hemoglobin Beta Chain Splicing at IVS2 705 locus (AID 930; active = well fitted curve in the direction sought with a large enough effect; an effect the other way counts as inactive or inconclusive;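 also: HeLa cells stably expressing the EGFP-705 splicing reporter; GFP fluorescence per well restored by corrected splicing of the IVS2-705 intron in EGFP; % of control where 0% means no effect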); conditions: HeLa EGFP-705 splicing reporter, GFP fluorescence, 48 h; series mostly up to 38.3 µM
# Outline: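 First, HeLa EGFP-705 cells are seeded at 500/well in Optimem with 2% FCS and left overnight. Next, compound or DMSO is added for 2 days. Finally wells are laser-scanned and total peak GFP intensity scored.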
# [14] = molecular target: Ubiquitin carboxyl-terminal hydrolase 1 (Homo sapiens) (UniProt O94782); experiment: Inhibitors of USP1/UAF1: Pilot qHTS (AID 504865; active = well fitted curve in the direction sought with a large enough effect; an effect the other way counts as inactive or inconclusive; also: potency is read from the fitted curve at half-maximal effect; nearly all actives have a fitted effect of over 35% in size); conditions: purified USP1/UAF1, Ub-rhodamine cleavage fluorescence; series mostly up to 114 µM
# Chain of Ubiquitin carboxyl-terminal hydrolase 1 (Homo sapiens) (O94782 whole entry, looked up): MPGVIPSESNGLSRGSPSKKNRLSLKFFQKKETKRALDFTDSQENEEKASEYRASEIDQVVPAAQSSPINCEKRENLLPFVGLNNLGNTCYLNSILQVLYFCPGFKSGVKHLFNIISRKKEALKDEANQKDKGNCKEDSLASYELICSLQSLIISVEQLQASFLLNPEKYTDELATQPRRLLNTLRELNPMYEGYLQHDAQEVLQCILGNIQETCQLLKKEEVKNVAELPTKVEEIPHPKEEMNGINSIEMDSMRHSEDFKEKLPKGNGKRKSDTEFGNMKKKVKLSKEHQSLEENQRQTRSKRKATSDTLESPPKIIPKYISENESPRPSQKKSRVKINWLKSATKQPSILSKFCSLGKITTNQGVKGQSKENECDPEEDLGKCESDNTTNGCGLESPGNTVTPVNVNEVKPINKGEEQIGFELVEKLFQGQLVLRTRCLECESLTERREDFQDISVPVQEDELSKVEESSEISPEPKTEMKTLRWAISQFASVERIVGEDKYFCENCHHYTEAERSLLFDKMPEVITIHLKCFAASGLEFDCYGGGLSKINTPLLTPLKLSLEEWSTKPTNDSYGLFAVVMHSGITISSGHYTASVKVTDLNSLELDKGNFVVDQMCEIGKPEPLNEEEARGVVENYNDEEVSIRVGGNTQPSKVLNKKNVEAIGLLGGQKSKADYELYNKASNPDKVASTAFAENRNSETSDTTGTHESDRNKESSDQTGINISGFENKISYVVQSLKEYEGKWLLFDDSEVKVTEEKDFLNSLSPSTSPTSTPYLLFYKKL
# Outline: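 Enzyme-free wells gave the negative control, while test wells held 1nM USP1/UAF1 preincubated with compound for 15 min at room temperature. Ub-Rho at 150nM final started the reaction, and fluorescence at 480/540 nm was recorded kinetically.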
# [15] = molecular target: Cytochrome P450 2D6 (Homo sapiens) (UniProt P10635); experiment: qHTS Assay for Inhibitors and Substrates of Cytochrome P450 2D6 (AID 891; active = well fitted curve in the direction sought with a large enough effect; an effect the other way counts as inactive or inconclusive; also: potency is read from the fitted curve at half-maximal effect; nearly all actives have a fitted effect of over 60% in size); conditions: recombinant CYP2D6, luciferin-ME EGE luminescence; series mostly up to 11.4 µM
# Chain of Cytochrome P450 2D6 (Homo sapiens) (P10635 whole entry, looked up): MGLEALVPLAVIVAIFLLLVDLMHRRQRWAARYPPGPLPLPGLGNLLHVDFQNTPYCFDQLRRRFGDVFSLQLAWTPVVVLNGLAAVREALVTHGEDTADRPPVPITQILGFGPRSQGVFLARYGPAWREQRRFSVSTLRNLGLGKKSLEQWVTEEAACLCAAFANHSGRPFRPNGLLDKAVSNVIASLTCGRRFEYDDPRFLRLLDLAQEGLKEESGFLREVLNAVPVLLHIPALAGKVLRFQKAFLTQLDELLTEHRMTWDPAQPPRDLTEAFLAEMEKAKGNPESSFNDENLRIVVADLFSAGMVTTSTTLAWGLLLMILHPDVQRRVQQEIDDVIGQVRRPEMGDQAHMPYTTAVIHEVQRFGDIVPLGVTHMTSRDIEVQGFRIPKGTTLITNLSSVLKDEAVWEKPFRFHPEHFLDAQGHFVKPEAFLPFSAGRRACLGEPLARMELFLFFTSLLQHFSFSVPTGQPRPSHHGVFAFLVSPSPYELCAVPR
# Outline: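 Human CYP2D6 (5 nM) with 30 uM Luciferin-ME EGE (at Km) in 100 mM KPO4, compound preincubated 10 min, then NADPH regeneration system for 60 min at room temperature. Luciferin read by luminescence; normalized to 1.43 uM quinidine.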
SMILES,Potency [1],"activity change, negative = inhibition [2]","activity, negative = inhibition [3]",Potency [4],Potency [5],Potency [6],Potency [7],"activity change, negative = inhibition [8]",Potency [9],Potency [10],Potency [11],outcome [12],outcome [13],Potency [14],Potency [15]
c1ccc(-c2ccc(-c3ccc(C4=NCCN4)cc3)o2)cc1,> 11.4 µM,8.2%,25.4%,> 46 µM,> 9.22 µM,inactive,inactive,,,,,,,,
Oc1cc(O)c2c(c1)O[C@H](c1ccc(O)c(O)c1)[C@@H](O)[C@@H]2c1c(O)cc(O)c2c1O[C@@H](c1ccc(O)c(O)c1)[C@H](O)C2,> 11.4 µM,16.5%,-2.56%,> 46 µM,> 9.22 µM,inactive,inactive,,,,,,,,
Clc1ccc(CSCc2ccc(Cl)cc2Cl)c(Cl)c1,> 11.4 µM,-7.04%,1.58%,> 46 µM,> 9.22 µM,inactive,inactive,,,,,,,,
Nc1ccc(N(S(=O)(=O)c2ccccc2)S(=O)(=O)c2ccccc2)c(Cl)c1,> 11.4 µM,-27.7%,,> 46 µM,> 9.22 µM,inactive,,-14.8%,0.0316 µM (active),inactive,0.158 µM (active),,,,
Cn1cnc([N+](=O)[O-])c1Sc1nnc(-c2cccnc2)n1C,> 11.4 µM,19.7%,4.54%,> 46 µM,> 9.22 µM,inactive,inactive,,,,,,,,
CN(C)CC[C@@H](C(=O)C(C)(C)C)c1ccccn1,> 11.4 µM,2.04%,1.4%,> 46 µM,> 9.22 µM,inactive,inactive,,,,,,,,
O=C(O)C/C=C\CC(=O)O,> 11.4 µM,-4.27%,1.96%,> 46 µM,> 9.22 µM,inactive,inactive,,,,,,,,
COc1ccc(CNc2nc(-c3ccccc3OC)nc3ccccc23)c(OC)c1,> 11.4 µM,-13.6%,16.1%,> 46 µM,> 46 µM,inactive,inactive,,,,,inactive,inactive,20 µM (active),
c1ccc(CSCCc2ccncc2)cc1,> 11.4 µM,-1.16%,,> 46 µM,> 9.22 µM,inactive,inactive,-10.1%,,,,,,,1.26 µM (active)
Cc1cccc(C(=O)O)c1C[C@H]1NCC[C@H]2c3ccccc3N[C@@H]12,> 11.4 µM,29.4%,4.38%,> 46 µM,> 9.22 µM,inactive,inactive,,,,,,,,

# Reference: PubChem BioAssay (NCATS)
